Experimental findings from ChEMBL document CHEMBL3988442, “University of Dundee, Small-Polar-MMV Screening Library” (2021) are described below.

Molecules are shown by their SMILES. The campaign covered roughly 48,000 compounds. About 13,000 (27%) showed an effect of 50% or more. This is one part of the list.

The assay relates to Wolbachia pipientis. Kind of assay: Anti-Wolbachia Cell-Based Screen. It counts as functional. Further details: scale not given: in the data most compounds retested in dose-response had high values. Conditions: 5 µM.
For the compound `COc1ccccc1S(=O)(=O)NCC(c1cccn1C)N(C)C` (stereo not drawn), the “Percent Effect” value is 1.51%.

Regarding `COc1ccc(CN2CCO[C@@H]3C[C@@H](C(=O)NC(C)C)C[C@H]32)cc1.O=C(O)C(F)(F)F`, the “Percent Effect” value is listed as -0.6614%.

`O=C(Cc1ccc2c(c1)CCO2)Nc1ccc(-n2cncn2)nc1`: the “Percent Effect” value was -5.052%.

In the case of `Cc1nn(CCO)c(C)c1CNC1CCOc2ccccc21.Cl` (stereo not drawn), the “Percent Effect” value was -2.726%. The value for `CCN(Cc1ccco1)C(=O)NCc1nnc2n1CCC2` was -0.2431%; that for `O=C(NC1CCCN(CCCc2ccccc2)C1)c1ccc(Cl)s1` (stereo not drawn) was 85.82%; that for `O=C(c1n[nH]c(=O)c2ccccc12)N1CCC(O)(CN2CCOCC2)C1` (stereo not drawn) was 88.42%. The value for `CC(COCC(F)(F)F)NC(=O)c1ccc(-c2ccco2)[nH]c1=O` (stereo not drawn) was -22%; that for `Cc1cc(CNC(=O)NC(C)c2ccc(N3CCOCC3)cc2)no1` (stereo not drawn) was 1.457%; that for `Cc1sc2nc(C(F)(F)F)nc(N3CCN(C)CC3)c2c1C` was 8.571%.

On to `CCOc1ccccc1N1CCN(C(=O)NCc2cc[nH]n2)CC1`, for which the “Percent Effect” value is recorded as 100.3%. The value for `CC(C)N1CC[C@H]2[C@H](C[C@@H](Cn3cncn3)N2c2nccs2)C1.O=C(O)C(F)(F)F.O=C(O)C(F)(F)F` was 110.1%; that for `CCOC1CC2(CCN(Cc3nccn3C)CC2)C1.O=C(O)C(F)(F)F` was 2.92%; that for `Cc1nc(C(=O)N2CCN(C(=O)C3CCC3)[C@@H]3CS(=O)(=O)C[C@@H]32)cs1` was 7.717%. As for `COCC(=O)Nc1cnc(N2CCOCC2)nc1`, the “Percent Effect” value is recorded as -9.684%. In the case of `COC(=O)C1C=CCN1C(=O)c1cc(COc2ccccc2)[nH]n1` (stereo not drawn), the “Percent Effect” value is 114.9%. Turning to `COc1cc(C)ccc1C(=O)N1C[C@@H](CN(C)CCO)[C@@H](CO)C1`, the “Percent Effect” value is -2.888%. To `O=C(O)C(F)(F)F.O=C(c1cnccn1)N1CCCC2(COCCN(CC3CC3)C2)C1` (stereo not drawn) belongs -6.241%; to `CCc1noc(C(C)SCCS(C)(=O)=O)n1` (stereo not drawn), 3.138%. For `O=S(=O)(CCc1ccccc1)Nc1cc(Cl)ccn1`, the “Percent Effect” value is -16.02%. On to `O=C(c1ccc2c(c1)OCO2)N1CCN(c2cnccn2)CC1`, for which the “Percent Effect” value was found to be -2.532%.

On to `C=C(C)COc1ccccc1CN1CCC(NC(C)=O)CC1`, for which the “Percent Effect” value was determined as 100.9%. To `Cn1cnnc1C1CCN(C(=O)c2cc(-c3ccccc3)on2)CC1` belongs 84.11%; to `COCC(C)NC(=O)CCCn1cnc2ccccc2c1=O` (stereo not drawn), 133.1%; to `O=C1CC(c2cccc(O)c2)c2c(c(C(=O)O)cn2-c2ccccc2)N1` (stereo not drawn), 2.755%. To `CCc1cnc(N2CCN(Cc3ccno3)CC2)s1` belongs 1.528%; to `O=C(c1cnc(Nc2ccccc2)nc1)N1CCCC2(CCNC2)C1` (stereo not drawn), -3.033%. Take `CN1CC2(CCN(C(=O)c3coc4c3C(=O)CCC4)C2)OC1=O` (stereo not drawn): the “Percent Effect” value is -2.236%. Take `CC(C)C(=O)N1CCC2(COCc3cnc(-c4cccnc4)nc32)C1` (stereo not drawn): the “Percent Effect” value is listed as 110.7%. Turning to `CC(=O)c1ccc(Cl)c(Cl)c1OCC(=O)NC(C)C`, the “Percent Effect” value stood at -9.893%. The value for `COC(=O)CC(c1ccccc1)c1oc(C)cc(=O)c1O` (stereo not drawn) was 9.59%; that for `O[C@@H]1C[C@@H](c2nc(Cc3ccccc3)no2)N(CC2CC2)C1` was 3.423%; that for `CC(C)N1CCO[C@@H]2CN(S(=O)(=O)c3cccs3)CC[C@@H]2C1.O=C(O)C(F)(F)F` was 96.63%.

As for `O=C(CCCc1ccccc1)N1CCCC(n2cncn2)C1` (stereo not drawn), the “Percent Effect” value was found to be 103%. To `Cc1noc([C@H]2CC[C@@H]3[C@@H](CCN3S(C)(=O)=O)O2)n1` belongs 5.645%; to `O=C(COCc1ccccc1)N1CCCC(n2cncn2)C1` (stereo not drawn), 1.365%; to `COCCCNC(=O)CN(C)C(=O)c1cc(C)ccc1O`, -8.655%. The value for `Cc1ccc(CNC2CCCc3c2cnn3Cc2ccccc2)s1.Cl` (stereo not drawn) was 8.556%; that for `Cc1[nH]ccc1C(=O)N1CCC(c2nnc(Cn3ccnc3)n2C)CC1` was 6.251%. The value for `O=C(c1cn(CCN2CCCCC2)nn1)N1CCCO1` was -7.456%. Regarding `Cc1nc2cc(-c3nccn3C)nn2c(N2CCCC(CO)C2)c1C` (stereo not drawn), the “Percent Effect” value stood at 68.35%.

For the compound `CCCC(C)CN1CCC(n2cc(C3CCCC3)nn2)CC1` (stereo not drawn), the “Percent Effect” value is reported as 0.2453%. `CCC(CO)N(Cc1ccc(F)cc1)Cc1c(C)nn(C)c1Cl` (stereo not drawn): the “Percent Effect” value worked out at 108.6%. Turning to `CCC(C(=O)NCc1ccn(-c2ccc(F)cc2)n1)N1CCCC1=O` (stereo not drawn), the “Percent Effect” value is 13.5%. As to `COC(=O)N1CCCC(C(=O)NCc2cc3cccc(OC)c3o2)C1` (stereo not drawn), the “Percent Effect” value was -3.243%. Consider `CC(CO)N1CCN(C(=O)OC(C)(C)C)CC1` (stereo not drawn), for which the “Percent Effect” value was -0.0103%. For `CN(CCN1CCOCC1)C(=O)C1(c2ccc(F)cc2F)CCC1`, the “Percent Effect” value is on record as 9.471%.

In the case of `Cn1ncc2c1C(COCC1CC1)CN(S(=O)(=O)C1CC1)C2` (stereo not drawn), the “Percent Effect” value was -3.815%. Take `CC(=O)N1CCC(C(=O)NCCN2CCCCC2)CC1`: the “Percent Effect” value was 12.8%. On to `Cc1ccc2nc(C)cc(C(=O)N3C[C@H]4CCC[C@@]4(CO)C3)c2c1`, for which the “Percent Effect” value is listed as -30.24%. To `Cc1cc(C)c(CNC(=O)NCCc2cccnc2)c(=O)[nH]1` belongs -5.274%; to `CCn1nc(C)cc1C(=O)N1C[C@@H]2C[C@@H](c3noc(C)n3)O[C@@H]2C1`, 118.5%; to `Cc1c(NC(=O)c2noc3c2CCCC3)cnn1C`, 77.55%. To `Cc1cc(Nc2nc(C)cs2)nc(C2CCCCN2CCO)n1` (stereo not drawn) belongs -3.809%; to `NC(=O)N1CCc2ncc(CNC(=O)CC3CC3)n2CC1`, 111.4%. To `Cc1cc(N2CCC(C(=O)O)(n3ccc(C(C)C)n3)CC2)nc(N)n1` belongs -20.6%.

Take `Cc1ocnc1C(=O)N1CCN(CCOc2ccccc2)CC1`: the “Percent Effect” value is recorded as 109.9%.

Consider `CN(CCN1CCCC1=O)S(=O)(=O)CC1CCCC1`, for which the “Percent Effect” value is listed as -3.28%. The value for `CCN1CCC(NC(=O)CNC(C)Cn2cccn2)CC1` (stereo not drawn) was 5.956%; that for `Cc1nccn1CCC(=O)N1CCCN(c2ccccc2)CC1` was 21.45%; that for `CC(NC(=O)NCCCO)c1ccc(-c2ccncc2)cc1` (stereo not drawn) was 6.546%. The value for `Cc1nc2ccccc2n1Cc1cc(C(=O)N2C[C@@H](C)O[C@@H](C)C2)no1` was -14.98%; that for `COCCn1cc(NC(=O)NCC(C)N2CCOCC2)cn1` (stereo not drawn) was -7.646%.

In the case of `O=C(c1cccn2ccnc12)N1CCCN(c2cccnn2)CC1`, the “Percent Effect” value turned out to be -3.729%. Turning to `O=C(c1cc(Cl)c(Br)[nH]1)N1CCN(Cc2ccco2)CC1`, the “Percent Effect” value is 4.507%. The value for `CO[C@H]1CN(S(=O)(=O)c2cn(C)cn2)[C@@H]2CCCO[C@H]12` was -0.7123%; that for `COCCCN1C(=O)CC[C@H]2CN(Cc3ccc4nonc4c3)CC[C@H]21` was -13.98%. The value for `O[C@@H]1C[C@@H](c2nc(-c3ccccc3)no2)N(Cc2ccncc2)C1` was -6.257%. To `COc1ccc(-c2nc(CN3CC(n4cc(C)cn4)C3)no2)cc1` belongs 7.343%; to `O=C1CCCN1C1CCCN(CCOc2ccc(F)cc2)C1` (stereo not drawn), -5.922%. On to `CC1c2ncc(CN3CCN(C)CC3)n2CCN1Cc1cccnc1.O=C(O)C(F)(F)F.O=C(O)C(F)(F)F.O=C(O)C(F)(F)F.O=C(O)C(F)(F)F` (stereo not drawn), for which the “Percent Effect” value amounted to 3.329%. The value for `O=C(NCCCO)C1CC(=O)N(c2n[nH]c3cccc(F)c23)C1` (stereo not drawn) was 13.85%; that for `Cn1cccc(NC(=O)NCCc2cccc(O)c2)c1=O` was 2.871%.
